High-throughput results (PubChem BioAssay)
Compounds with a hit are over-represented: about 19% of the library has one in this group of screens.
Giardia kill: Giardia lamblia killing; Giardia lamblia trophozoite viability; actives 0.15% (n = 340,000); activity change, % at 7.66 µM, hits read low; AID 540267; in the data active = activity change below about -80%; inconclusive = between about -30% and that limit;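 note: parasites exposed to compound for two days anaerobically before the ATP read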
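Giardia trophozoites, 100 cells per well, were exposed to compounds for 48 hrs at 37 deg C under anaerobic conditions; viability was then read as ATP content by bioluminescence after 15-30 min at room temperature.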
TDP1 inh: TDP1 (human) enzyme inhibition | Potency, µM (doses to about 130 µM), without a hit: at the highest dose activity change, negative = inhibition, actives largely listed as inhibitors | Q9NUW8 | AID 485290 | actives 0.28% (n = 350,000) | recombinant TDP1, AlphaScreen DNA substrate cleavage; note: potency is the fitted concentration of half-maximal effect; nearly all actives have a fitted effect of over 40% in size
Target sequence (Q9NUW8 whole entry, looked up): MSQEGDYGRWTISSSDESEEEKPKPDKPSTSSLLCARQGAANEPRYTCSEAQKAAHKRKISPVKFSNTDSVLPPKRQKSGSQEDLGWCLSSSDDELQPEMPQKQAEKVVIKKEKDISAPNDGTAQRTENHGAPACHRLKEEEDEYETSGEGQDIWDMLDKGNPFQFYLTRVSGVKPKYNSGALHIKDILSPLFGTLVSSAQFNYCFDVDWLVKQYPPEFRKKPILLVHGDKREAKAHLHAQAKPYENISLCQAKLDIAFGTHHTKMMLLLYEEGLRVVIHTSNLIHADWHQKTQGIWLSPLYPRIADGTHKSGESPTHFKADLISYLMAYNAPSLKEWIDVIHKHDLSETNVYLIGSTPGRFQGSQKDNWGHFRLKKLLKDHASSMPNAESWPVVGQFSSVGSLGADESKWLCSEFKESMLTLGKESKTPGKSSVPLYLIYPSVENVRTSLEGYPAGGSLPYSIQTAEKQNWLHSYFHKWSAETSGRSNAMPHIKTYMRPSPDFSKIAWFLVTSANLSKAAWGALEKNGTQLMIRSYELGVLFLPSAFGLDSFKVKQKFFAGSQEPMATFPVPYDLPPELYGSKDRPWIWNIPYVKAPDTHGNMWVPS
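E. coli-derived human Tdp1, 1 nM final. Cpd preinc 15 min RT; substrate 15 nM final, 5 min RT; AS bead mix 10 ug/ml final, 10 min RT. Signal loss = tyrosine-FITC cleavage. No-enzyme wells = max signal.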
IL-1B inflam inh: inhibitors of inflammasome signaling (IL-1 beta secretion); actives 4.7% (n = 360,000); activity change, % at 57.5 µM; THP-1 LPS/ATP IL-1B secretion, AlphaLISA, 16 h; hits give low values; AID 743279; in the data active = activity change below about -50%; inconclusive = mostly about -30% to -49%
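THP-1 cells pretreated 1 hr with compounds (up to 57.5 uM final), then stimulated with LPS (250 ng/mL final) plus ATP (1.25 mM final); secreted IL-1B measured by AlphaLISA after 16 hr, decreased signal indicating inhibition.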
DT40 TDP1 CPT: growth inhibition of DT40 Tdp1-/-;hTDP1 cells with camptothecin (screen for TDP1 inhibitors). Potency, µM (highest dose often 46.2 µM), for the others: at the highest dose activity change, negative = growth inhibition, usual class: inhibitors. AID 686979. chicken DT40 Tdp1-/-;hTDP1 cells + 20 nM CPT, ATP luminescence, 48 h. actives 12% (n = 420,000); note: potency is the fitted concentration of half-maximal effect; nearly all actives have a fitted effect of over 55% in size
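Chicken DT40 Tdp1-/- cells stably complemented with human TDP1 were seeded at 400 cells/well in medium containing 20 nM camptothecin, exposed to pin-transferred compounds, and grown at 37 °C for at least 48 hr. Viability was read as ATP luminescence.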
TDP1 cell noCPT: qHTS for Inhibitors of human tyrosyl-DNA phosphodiesterase 1 (TDP1): qHTS in cells in absence of CPT; Potency, µM (titrated, usually from 46.2 µM), without a hit: at the highest dose activity change, negative = growth inhibition, actives largely listed as inhibitors; AID 686978, 2013; DT40 Tdp1-/- hTDP1 cells, no CPT, ATP luminescence, 48 h; actives 15% (n = 420,000); note: potency is the fitted concentration of half-maximal effect; nearly all actives have a fitted effect of over 55% in size
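Stably hTDP1-transfected Tdp1-null chicken DT40 cells were treated with library compounds minus camptothecin and grown for at least 48 hr at 37 °C, after which cellular ATP was quantified by luminescence.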
ELG1 repair inh: blocks ELG1-dependent DNA repair in HEK293T cells. HEK293T ELG1-luciferase reporter, luminescence, 16 h; DNA damage induced by 5-fluorouridine. Potency, µM (highest dose often 46.1 µM), for the others: at the highest dose activity change, negative = inhibition, hits mostly inhibitors. actives 2.3% (n = 330,000). AID 504467; note: potency is the fitted concentration of half-maximal effect; nearly all actives have a fitted effect of over 55% in size
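Step one: seed 2,000 cells per well. Step two: pin-transfer compound or DMSO alongside 5-fluorouridine. Step three: incubate 16 hr, 37 °C, 5% CO2. Step four: add ONE-Glo, wait 30 min, read luminescence.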
Numbers without * were called inactive; ? = inconclusive; . = not tested or not shown; [ ] = dose if it differs, or a comment. Unless noted, calls come from the whole dose curve; as a rule, active = well fitted curve in the direction sought with a large enough effect; inconclusive = small, poorly fitted or top-dose-only effect, or another doubt; inactive = no such curve, though single readings can be large; an effect the other way counts as inactive or inconclusive. % is set by controls: 0 for no effect and ±100 for the full control effect.

SMILES	Giardia kill	TDP1 inh	IL-1B inflam inh	DT40 TDP1 CPT	TDP1 cell noCPT	ELG1 repair inh
Nc1nc(SCc2ccccc2)c2[nH]cnc2n1	-2	1%	-23	1%	-7%	?
COc1cc(C(c2nnnn2C2CCCC2)N2CCN(C(=O)c3ccco3)CC2)cc(OC)c1OC (centres undefined)	-2	10%	-2	3%	-16%	3%
N#Cc1ccc(-c2nc3ccc(Br)cc3c(=O)n2O)cc1	-8	.	11	?	?	9.2µM*
Cc1ccc(CSc2nnc(CCCCCNC(=O)OC(C)(C)C)o2)cc1	5	.	?	23µM*	18µM*	?
CCCCCCN1C=CC(=C/C=C(\C#N)C(=O)OCC)C=C1	-20	6%	0	?	16µM*	-2%
O=[N+]([O-])c1ccc(C(O)CN=Cc2ccc(O)cc2O)cc1 (centres undefined)	-9	5%	0	23µM*	?	?
Cc1ccc(C(C[N+](=O)[O-])c2c(-c3ccccc3O)[nH][nH]c2=O)cc1 (centres undefined)	-15	2%	-102*	3.3µM*	2.9µM*	-4%
CC(C)[C@H](NC(=O)c1ccccc1)C(=O)OCC(=O)/C=C1/N(C)c2ccccc2C1(C)C	-15	3%	17	10µM*	8.2µM*	-27%
COc1c(Cl)cc(Cl)cc1/C=C/C(=O)c1ccc(NC(=O)c2cccs2)cc1	3	3%	-104*	2.3µM*	2.6µM*	?
CCCC1COC(Cn2cncn2)(c2ccc(C)cc2)O1 (centres undefined)	1	0%	9	23µM*	11µM*	-1%
COc1ccc(C)cc1-n1nnnc1SCC(=O)c1ccc2c(c1)OCCO2	14	6%	-13	18µM*	?	7%
Cc1ccc(C)c(C(=O)CCC(=O)NNC(=O)Cn2nc(C)cc2C)c1	2	.	21	?	2.1µM*	3%
CN1/C(=C/C(=O)COC(=O)CN2C(=O)C3CC=CCC3C2=O)C(C)(C)c2ccccc21 (centres undefined)	4	.	-11	?	16µM*	.
Cc1noc(C)c1C(=O)N1CCC[C@@]2(CCN(c3ccccn3)C2)C1	.	.	.	12%	-2%	.
O=c1[nH]c(C(Cl)(Cl)Cl)nc2ccc3ccccc3c12	4	3%[0.0935 µM]	32	-28%	-9%	-12%
CCc1ccccc1OCC(=O)Nc1nc(-c2cccnc2)cs1	-11	9%	123	3.3µM*	3.3µM*	-27%
Cc1cccc(NC(=O)C2c3ccccc3Oc3ccccc32)n1	9	0%	-11	15µM*	?	5%
Cc1ccccc1N=C/C=C1\N(C)c2ccccc2C1(C)C	7	11%	-11	18µM*	8.2µM*	-20%
CCc1ccc2[nH]c3nc(SCC(=O)NNC(=O)c4ccc(C(C)(C)C)cc4)nnc3c2c1	6	0%	-59*	21µM*	16µM*	-1%
CCOC(=O)C1OC1C(=O)NC(CC(C)C)C(=O)NCCC(C)C (centres undefined)	.	6%	.	?	-25%	.
CC1=CC(C)[C@@H]2COC(c3ccc(O)cc3)[C@H]1C2C (some centres undefined)	-3	.	14	?	?	3%
N=C1S/C(=C\c2cccc3ccccc23)C(=O)N1c1ccc(F)cc1	-10	-1%	-25	5.2µM*	3.7µM*	-22%
Cn1cccc1C(=O)OCC(=O)NCc1ccc2c(c1)OCO2	-8	-2%[56.1 µM]	-15	-4%	-4%	?
COc1ccc([C@H]2CC(=O)C=C(c3ccc4[nH]ccc4c3)C2)cc1OC	-5	7%	-1	?	?	-28%
CCCNC(C)C(=O)Nc1c(C)csc1C(=O)OC (centres undefined)	9	.	10	0%	-1%	18%
SMILES	Giardia kill	TDP1 inh	IL-1B inflam inh	DT40 TDP1 CPT	TDP1 cell noCPT	ELG1 repair inh
CCCC(C)NC(=O)Cc1ccc(S(=O)(=O)N2CCOCC2)s1 (centres undefined)	9	0%	33	-13%	-1%	-4%
O=C(Nc1ccc2c(c1)nc1n2CCN(Cc2ccccc2)C1)c1cccs1	-7	7%	-94*	?	18µM*	?
COc1ccc(N2CCN(C(=O)Cc3csc(NC(=O)Nc4ccccc4OC)n3)CC2)cc1	-2	8%	-18	16µM*	16µM*	16µM*
COc1ccc(C(=O)Nc2cc(C)on2)cc1S(=O)(=O)N1CC(c2ccccc2)CC1=O (centres undefined)	9	6%	2	-3%	-19%	4%
Cc1no[n+]([O-])c1COc1ccc(/C=C2\NC(=S)NC2=O)cc1	-8	4%	-53*	-15%	-25%	?
CCOC(=O)C1(CCOc2ccccc2)CCN(Cc2cccc(OC)c2OC)CC1	15	.	-88*	?	21µM*	12µM*
CCOC(=O)C1CCN(C(=O)C2COc3ccccc3O2)CC1 (centres undefined)	9	7%	7	?	3%	6%
CN1C(C(=O)NCCc2cccs2)CC2Cn3c(nc4cc5ccccc5cc43)C21 (centres undefined)	?	4%	16	-23%	?	-23%
CC(O)C#C[Si](C)(C)c1ccccc1 (centres undefined)	.	6%	.	.	.	.
C#CCOCCOCCOCCNc1nc(N2CCOCC2)nc(N2CCN(C(=O)[C@H](C)n3cc(CCC(=O)O)nn3)CC2)n1	12	.	17	8%	-2%	.
Cc1ccc(NC2=NC(c3ccc(F)cc3)n3c(nc(C)cc3=O)N2)cc1 (centres undefined)	29	.	-7	4%	-9%	-6%
CCC(=O)c1ccc(OCC(=O)Nc2nc(-c3cccnc3)cs2)cc1	-10	.	36	-14%	?	?
O=C1NC(=O)/C(=C\c2ccc(OCc3cccc([N+](=O)[O-])c3)cc2)N1	-9	3%	1	4%	?	?
